High-throughput results as filed in PubChem BioAssay.
HepG2 viability – qHTS for Inhibitors of TGF-b: Cytotox Counterscreen; HepG2 CAGA-GFP viability, ATP luminescence, 18 h; Potency, µM (doses to about 46.1 µM), without a hit: at the highest dose activity change, negative = cytotoxicity, most hits filed as cytotoxic; actives 0.76% (n = 410,000)
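CellTiter-Glo luminescence gave cytotoxicity after 18 hours at 37 degrees C. The cells were HepG2 CAGA-GFP in 1% FBS DMEM, stimulated with 500 pg/mL TGF-beta after compound addition. %Activity was normalised to no-cell wells (complete cell-killing) and DMSO (no toxicity), and curves were fitted and classified.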
ATXN2 expr inh – Primary qHTS for Inhibitors of ATXN expression; HEK-293 ATXN2-luciferase reporter, luminescence, 24 h; Potency, µM (highest dose often 57 µM), for inactives: at the top dose activity change, negative = inhibition, actives largely listed as inhibitors; actives 0.72% (n = 360,000); also: % is scaled to controls: 0 for no effect and ±100 for the full control effect; nearly all actives have a fitted effect of over 55% in size
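ATXN2-luciferase reporter cells (luciferase flanked by upstream and downstream ATXN2 gene portions) were treated 24 h at 37 °C with compounds at up to 57 uM. SteadyGlo luminescence gave expression; GF-AFC fluorescence gave viability.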
S2 tox – Viability Counterscreen for Primary qHTS for Inhibitors of ATXN expression. S2 cells (HEK-293 line with an ATXN2-luciferase reporter) viability, CellTiter-Fluor protease fluorescence, 24 h. Potency, µM (top dose mostly 56.7 µM), usual class: cytotoxic. actives 0.49% (n = 400,000); also: nearly all actives have a fitted effect of over 40% in size
Nrf2 block – Nrf2 qHTS screen for inhibitors; Potency, µM (titrated, usually from 46 µM), inactives show at the highest dose activity change, negative = inhibition, most hits filed as inhibitors; A549 ARE-Fluc reporter, luciferase luminescence, 18-24 h; actives 2.1% (n = 360,000); also: % is scaled to controls: 0 for no effect and ±100 for the full control effect; nearly all actives have a fitted effect of over 60% in size
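A549 ARE_Fluc cells (5000/well, 5% FBS OPTI-MEM) pre-incubated 2 h, then treated with compounds 18-24 h at 37C/5% CO2 in concentration-response. CellTiter-Fluor viability read first; BugLite luciferase luminescence after 15 min at room temperature gives Nrf2 activity.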
A549 viability – Nrf2 qHTS screen for inhibitors: counterscreen for cytotoxicity; A549 ARE-Fluc cells, CellTiter-Fluor viability, 18-24 h; actives 0.16% (n = 390,000); Potency, µM (highest dose often 46 µM), for the others: at the highest dose activity change, negative = cytotoxicity, hits mostly inhibitors; also: % is scaled to controls: 0 for no effect and ±100 for the full control effect
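A549 ARE-Fluc cells in 5% FBS OPTI-MEM, 5000 cells/well, rested 2 h then exposed to compounds in concentration-response for 18-24 h at 37 °C. Viability by CellTiter-Fluor fluorescence (Ex 405/Em 525) after 30 min; luciferase luminescence (BugLite, 15 min, RT) read afterwards.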
TGFb SMAD3 inh – qHTS for Inhibitors of TGF-b; AID 588855, 2011; HepG2 CAGA-GFP TGF-b/SMAD3 reporter, GFP fluorescence, 18 h; TGF-beta stimulated, 500 pg/mL final; actives 1.2% (n = 410,000); Potency, µM (series often up to 46.1 µM), inactives show top-dose activity, negative = inhibition, most hits filed as inhibitors; also: % is scaled to controls: 0 for no effect and ±100 for the full control effect; nearly all actives have a fitted effect of over 65% in size
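Per well, imaged GFP fluorescence of HEPG2 CAGA-GFP cells gives the signal; cells get compound, then TGF-beta (500 pg/mL final), 18 h at 37 degrees C; %Activity versus -TGF-beta and +DMSO controls.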
* = called active by the depositor; i = inactive; ? = inconclusive; nt = no result given. Shown are actives, neighbours in structure and some others; about 3.8% of the full set was active somewhere. Calls follow the shape of the dose curve; as a rule, active = well fitted curve in the direction sought with a large enough effect; inconclusive = small, poorly fitted or top-dose-only effect, or another doubt; inactive = no such curve, though single readings can be large; an effect the other way counts as inactive or inconclusive. Potency is read from the fitted curve at half-maximal effect.

SMILES	HepG2 viability	ATXN2 expr inh	S2 tox	Nrf2 block	A549 viability	TGFb SMAD3 inh
CCOc1cccc(CNCCSc2nnnn2C)c1	2%	-17%	i	5%	0%	2%
NC(=S)N/N=C/c1ccc(-c2cc(Cl)cc(Cl)c2)o1	-28%	-8%	?	?	-12%	?
N#Cc1ccc(OCC(=O)N2CCN(S(=O)(=O)c3ccc(Cl)s3)CC2)cc1	-20%	-37%	i	23µM*	-12%	?
Nc1ncnc2c1nc(Cl)n2[C@@H]1O[C@H](CO)[C@@H](O)[C@@H]1O	-92%	?	nt	21µM*	-14%	?
O=C(C1CCC1)N1CCc2cc(S(=O)(=O)Nc3ccc4c(c3)OCO4)ccc21	-17%	-11%	i	10µM*	-8%	-4%
O=[N+]([O-])c1ccc(O)c(C(C#Cc2ccccc2)N2CCOCC2)c1 (stereo not given)	-4%	23%	i	6%	3%	13µM*
O=C1[C@H](Cc2ccccc2)NCC=CC[C@H](c2ccc(Cl)cc2)N1Cc1ccccc1	-39%	?	?	?	-14%	18µM*
Fc1ccc(CNc2nc3ccc(Cl)cc3n3nnnc23)cc1	-6%	11%	i	6%	0%	92%
C/C(=N\NC(=O)CN(c1ccc(Oc2ccccc2)cc1)S(C)(=O)=O)C(C)(C)C	-20%	nt	i	14%	8%	-3%
O=C(Nc1ccc(N2CCOCC2)cc1)c1cccc(S(=O)(=O)N2CCCCC2)c1	2%	-1%	i	21µM*	-13%	0%
Cc1ncc(CO)c(/C=N/NC(=O)c2ccc(O)cc2)c1O	-11%	-4%	i	-14%	12%	-1%
O=C(Nc1cccnc1Cl)c1cccs1	-1%	9%	?	25%	-18%	1%
CCOC(=O)c1ccc(-n2c(O)c(/C=N/NC(=O)C3COc4ccccc4O3)c3ccccc3c2=O)cc1 (stereo not given)	-42%	-27%	i	-95%	?	8.9µM*
COc1cc(-c2cc(C)c3cccc(OC)c3n2)cc2c1OCCN(C(=O)Cn1nc(C)cc1C)C2	nt	nt	i	nt	nt	nt
COc1ccc2[nH]c3c(c2c1)CCN1C(=O)C(CC(=O)NCc2ccco2)C[C@H](C(=O)N2CCCCC2)[C@@]31CCc1ccccc1 (stereo not given in full)	-2%	-4%	i	23µM*	-26%	-8%
O=[N+]([O-])c1cccnc1N1CCC(c2cc(-c3cccc(C(F)(F)F)c3)n[nH]2)CC1	-97%	-27%	i	21µM*	?	-17%
CCc1ccc(Nc2nc3ccccc3nc2NS(=O)(=O)c2ccccc2)cc1	-42%	6%	i	23µM*	-17%	?
Cc1cc(-c2nnc(CCC(=O)N(C)Cc3cccc4ccccc34)o2)no1	-24%	48%	i	?	-8%	-3%
COc1ccc(-c2nn(C)c3sc(C(=O)Nc4cccc(F)c4)cc23)cc1OC	-55%	?	i	nt	-24%	-3%
COc1ccc2nc(/N=C/c3c(C)[nH]n(-c4ccc(C)cc4)c3=O)sc2c1	8.9µM*	4%	i	?	1%	-23%
CN(CC(=O)Nc1c(Cl)cccc1Cl)C(=O)c1ccc2nc[nH]c2c1	-6%	1%	i	4%	-3%	-9%
CCC(C)(C)c1ccc(Oc2ccc(N)cc2)cc1	-23%	6.7µM*	i	5.8µM*	-20%	?
CN(CC(=O)Nc1ccccc1Cl)C(=O)c1cccc(S(=O)(=O)N2CCN(c3ccc(F)cc3)CC2)c1	-24%	?	i	5.2µM*	-15%	?
